# According to PubChem BioAssay (Tox21):
# Inconclusive results are not listed. Where a call stands in place of a potency, no number is given. Activity calls are given as the source filed them. The call rests on the fitted dose curve; in most records, active means well fitted cell-killing curve with a large enough effect in the repeat runs; inconclusive means weak or mixed curves, or effect the other way; inactive means flat fitted curve, though single readings scatter.
# What was measured:
# [1] = cAMP Responsive Elements (CRE) small molecule antagonists, cell-based qHTS assay: qHTS cell viability counter screen (AID 2060913); further: nearly all actives have a fitted effect of over 40% in size
# Method in brief: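 Cytotoxicity counter screen multiplexed with the CRE-bla antagonist read: HEK293T cells in DMEM with dialyzed FBS and 25 mM HEPES were treated 3 hrs under 0.25 uM final NKH477, then viability measured by CellTiter-Glo luminescence.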
# [2] = cAMP Responsive Elements (CRE) small molecule agonists, cell-based qHTS assay: qHTS cell viability counter screen (AID 2060914); further: nearly all actives have a fitted effect of over 50% in size
# Method in brief: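 In the same wells as the reporter read, viability of CRE-bla HEK 293T cells was quantified by CellTiter-Glo luminescence after a 3 h compound exposure.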
Structure (SMILES),Potency [1],Potency [2]
O=C(Cl)c1ccccc1,inactive,inactive
CC(=[OH+])/C=C(/C)[O-].CC(=[OH+])/C=C(\C)[O-].CC(=[OH+])/C=C(\C)[O-].[Al],inactive,inactive
O=c1[nH]c(=O)[nH]c(=O)[nH]1,inactive,inactive
C=C1CC[C@@]2(O)[C@H]3Cc4ccc(O)c5c4[C@@]2(CCN3CC2CC2)[C@H]1O5,inactive,inactive
Cc1cc(Cl)ccc1N=CN(C)C,inactive,inactive
CCNc1nc(NC(C)C)nc(SC)n1,inactive,inactive
CC(C)(c1ccccc1)c1ccc(O)cc1,inactive,inactive
CNC(=O)O/N=C/C(C)(C)SC,inactive,inactive
NC(=O)C(Cl)(Cl)Cl,inactive,inactive
O=c1ssc(Cl)c1Cl,inactive,inactive
NCCc1ccc(O)cc1,inactive,inactive
ClCBr,inactive,inactive
N#Cc1cc([N+](=O)[O-])ccc1N,inactive,inactive
CCCCCCCCOC(=O)c1ccccc1C(=O)OCCCCCCCC,inactive,inactive
CCOP(=S)(OCC)SCS(=O)(=O)C(C)(C)C,inactive,inactive
[O-][Cl+2]([O-])O,inactive,inactive
CCCCCOC(=O)c1ccccc1C(=O)OCCCCC,inactive,inactive
CN(C)c1ccc(N=O)cc1,inactive,inactive
CCC(C)Br (stereo unspecified),inactive,inactive
Fc1cccc(Cl)c1CCl,inactive,inactive
NC1=NC(=O)C(c2ccccc2)O1 (stereo unspecified),inactive,inactive
C=CCN=C=S,inactive,inactive
CN(C)C(=O)Nc1ccc(Cl)cc1,inactive,inactive
